Reference: the antibiotic and cytotoxicity screens of Wong et al. (2023)
Hit rate of the full screen: of about 39,000 compounds, about 3,300 (8.5%) were called active. This is one part of a sample in which actives are shown more often than they occur.

The compounds below were run on HepG2 (assay: cytotoxicity call (relative viability < 0.9)). Conditions: 10 µM.

SMILES	cytotoxicity call
C[C@@H]1CN([C@H](C)CO)C(=O)Cc2cc(NC(=O)Cc3ccccc3)ccc2O[C@H]1CN(C)C(=O)Nc1ccc(C(F)(F)F)cc1	inactive
O=C1OCCC/C=C\[C@H]2O[C@@]34C=CCN(c5ccc6ccccc6c5)C(=O)[C@H]3N(CCCCCO)C(=O)[C@@H]4[C@@H]12	inactive
C[C@@H]1CCCCO[C@@H](CN(C)Cc2ccc3c(c2)OCO3)[C@@H](C)CN([C@@H](C)CO)C(=O)c2cc(NC(=O)C3CCCCC3)ccc2O1	inactive
N[C@H]1CC[C@H](CCn2cc(C3CCCCC3)nn2)O[C@@H]1CO	inactive
C[C@@H]1O[C@@H](O[C@H]2[C@H](O)[C@@H](O)[C@H](OC[C@H]3O[C@@H](OC(=O)[C@]45CCC(C)(C)C[C@@H]4C4=CC[C@H]6[C@@]7(C)CC[C@H](O[C@H]8OC[C@H](O)[C@H](O)[C@H]8O[C@H]8O[C@@H](C)[C@H](O)[C@@H](O)[C@H]8O)[C@@](C)(CO)[C@@H]7CC[C@@]6(C)[C@]4(C)CC5)[C@H](O)[C@@H](O)[C@@H]3O)O[C@@H]2CO)[C@H](O)[C@H](O)[C@H]1O	inactive
CS(=O)(=O)c1ncc(Cl)c(C(=O)NCCc2ccc(S(N)(=O)=O)cc2)n1	inactive
COc1ccc(S(=O)(=O)Nc2ccc3c(c2)C(=O)N([C@@H](C)CO)C[C@H](C)[C@H](CN(C)Cc2ccc4c(c2)OCO4)OCCCC[C@H](C)O3)cc1	inactive
O=C(CN1CCOCC1)N[C@@H]1CC[C@H](CCNC(=O)Nc2cc(F)ccc2F)O[C@@H]1CO	inactive
Cc1noc(C)c1NC(=O)Nc1cccc2c1O[C@@H](CN(C)Cc1ccc(-c3ccccc3)cc1)[C@@H](C)CN([C@@H](C)CO)C2=O	inactive
COc1ccc([C@@H](NC(=O)C2CCN(CCOc3ccc(Cl)cc3Cl)CC2)c2ccco2)cc1	inactive
O=C(C[C@H]1CC[C@H]2[C@@H](COC[C@@H](O)CN2S(=O)(=O)c2ccccc2Cl)O1)NCCc1ccncc1	inactive
C[C@H]1CN([C@@H](C)CO)C(=O)CCCn2nncc2CO[C@@H]1CN(C)C(=O)Nc1cccc2ccccc12	inactive
COc1ccc(S(=O)(=O)Nc2ccc3c(c2)C(=O)N([C@H](C)CO)C[C@H](C)[C@@H](CN(C)Cc2ccc(Cl)c(Cl)c2)OCCCC[C@H](C)O3)cc1	active
O=C1CO[C@H]2CN(S(=O)(=O)c3ccccc3)C[C@@H]2N1	inactive
COCC#Cc1cnc2c(c1)C(=O)N([C@@H](C)CO)C[C@@H](C)[C@@H](CN(C)C(=O)Nc1ccc(OC)cc1)O2	inactive
C/C=C/c1ccc2c(c1)O[C@@H](CN(C)Cc1ccc(C(=O)O)cc1)[C@H](C)CN([C@H](C)CO)S2(=O)=O	inactive
C[C@@H]1CN([C@H](C)CO)C(=O)Cc2cc(NC(=O)Cc3cn(C)c4ccccc34)ccc2O[C@H]1CN(C)Cc1ccc(C(F)(F)F)cc1	inactive
Cc1cc(NC(=O)CSc2nnc[nH]2)no1	inactive
CN(C)C(=O)C[C@@H]1C=C[C@H](NC(=O)C2CC2)[C@@H](CO)O1	inactive

SMILES	cytotoxicity call
O=C(NC1Cc2ccccc2C1)[C@@H]1[C@@H](CO)[C@@H]2Cn3c(cccc3=O)[C@@H]2N1C(=O)c1cnccn1	inactive
C[C@H]1CN([C@@H](C)CO)S(=O)(=O)c2ccc(C#Cc3ccncc3)cc2O[C@H]1CN(C)S(=O)(=O)c1ccc(F)cc1	active
C[C@@H]1CCCCO[C@@H](CN(C)Cc2ccc(Cl)c(Cl)c2)[C@H](C)CN([C@H](C)CO)C(=O)c2cc(NC(=O)Nc3cccc4ccccc34)ccc2O1	inactive
C[C@@H]1CCCCO[C@H](CN(C)C(=O)Nc2cccc3ccccc23)[C@@H](C)CN([C@@H](C)CO)C(=O)c2cc(NC(=O)C3CCCCC3)ccc2O1	inactive
COc1ccc(NC(=O)Nc2ccc3c(c2)C(=O)N([C@H](C)CO)C[C@H](C)[C@H](CN(C)Cc2ccc(Cl)c(Cl)c2)O3)cc1	active
C[C@@H]1CCCCO[C@H](CN(C)C(=O)Nc2ccc(C(F)(F)F)cc2)[C@@H](C)CN([C@H](C)CO)C(=O)c2cc(NS(=O)(=O)c3cccs3)ccc2O1	inactive
C[C@H](NC(=O)C[C@H]1C[C@@H]2c3cc(NC(=O)Nc4ccc(C(F)(F)F)cc4)ccc3O[C@@H]2[C@@H](CO)O1)c1ccccc1	inactive
CC1(C)CC[C@]2(C(=O)O[C@@H]3O[C@H](CO[C@@H]4O[C@H](CO)[C@@H](O)[C@H](O)[C@H]4O)[C@@H](O)[C@H](O)[C@H]3O)CC[C@]3(C)C(=CC[C@H]4[C@@]5(C)CC[C@H](O[C@@H]6OC[C@H](O)[C@H](O)[C@H]6O)C(C)(C)[C@@H]5CC[C@]43C)[C@@H]2C1	inactive
CCc1cc(C(N)=O)c(N)s1	inactive
Cc1ccccc1[C@@H](c1ncccc1C)N(C)C(=O)C1CCN(CCOc2ccc(Cl)cc2Cl)CC1	inactive
OCC(O)C(O)CO (stereo not drawn)	inactive
C[C@H](CO)N1C[C@H](C)[C@H](CN(C)C(=O)Nc2ccccc2)OCCCC[C@H](C)Oc2ccc(NS(=O)(=O)c3cccs3)cc2C1=O	inactive
Cc1ccc(S(=O)(=O)Nc2ccc3c(c2)C(=O)N([C@H](C)CO)C[C@H](C)[C@@H](CN(C)C(=O)Nc2ccc4c(c2)OCO4)OCCCC[C@@H](C)O3)cc1	inactive
C[C@H]1CN([C@@H](C)CO)S(=O)(=O)c2ccc(C#Cc3ccccc3F)cc2O[C@H]1CN(C)C(=O)Cc1ccncc1	inactive
Nc1ncn(C2OC(CO)C(O)C2O)c(=O)n1 (stereo not drawn)	active
Cn1c(=O)cc(N2CCC[C@@H](N)C2)n(Cc2cc(F)ccc2C#N)c1=O	inactive
C[C@@H]1CN([C@@H](C)CO)C(=O)c2cccc(NC(=O)c3cnccn3)c2O[C@H]1CN(C)C(=O)Nc1ccc2c(c1)OCO2	inactive
CC(=O)On1cc(F)c(=O)[nH]c1=O	active
COc1ccc(S(=O)(=O)N(C)C[C@H]2OCCCC[C@H](C)Oc3ccc(NC(=O)c4ccccc4)cc3C(=O)N([C@H](C)CO)C[C@@H]2C)cc1	inactive
